Experimental data reported in PubChem BioAssay (EPA / NIEHS).
Results filed as inconclusive are left out. Calls of active or inactive are those of the source. Rule for the calls, unless noted: active = hit-call score of the fitted dose curve at least 0.9, where 1 is the maximum; inconclusive = response in the unintended direction; inactive = score below 0.9.

Tests used:
[1] = target: human RAR-related Orphan Receptor gamma (RORg), RORC (gene 6097) (UniProt P51449); assay: ATG_RORg_TRANS: Attagene TRANS-FACTORIAL HepG2 Assay for human RAR-related Orphan Receptor gamma (RORg) (AID 2283011)
Method in brief: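 Activity is scored as increase in GAL4-UAS reporter mRNA over DMSO, detected by fluorescent RT-PCR and capillary electrophoresis in HepG2 cells transiently expressing a RORg-Gal4 chimera, 24 h after dosing.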

[2] = read-out: E-selectin (Homo sapiens) (UniProt P16581); assay: BSK_3C_Eselectin: BioMAP Diversity Plus: 3C Assay for Eselectin Biomarker Activity (AID 2283015; active = hit-call score of the fitted dose curve at least 0.9, where 1 is the maximum; inactive = score below 0.9;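 note: cell surface E-selectin protein quantified by ELISA 24 h after dosing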); details: primary human endothelial cells (HUVEC); actives raise or lower the signal
Method in brief: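 Human vascular endothelium from umbilical vein is exposed to test chemicals for 24 h. E-selectin levels are read by ELISA and compared with DMSO controls.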

[3] = read-out: Interleukin-1 alpha (IL1a), IL1A (gene 3552); assay: BSK_BE3C_IL1a: BioMAP Diversity Plus: BE3C Assay for Interleukin-1 alpha (IL1a) Biomarker Activity (AID 2283016; active = hit-call score of the fitted dose curve at least 0.9, where 1 is the maximum; inactive = score below 0.9); details: primary human bronchial epithelial cells; actives raise or lower the signal
Method in brief: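 Signal from IL-1a ELISA, taken 24 h after chemical dosing of human bronchial epithelial cells, is compared with DMSO as baseline using bidirectional curve fitting.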

[4] = read-out: Monocyte Chemoattractant Protein-1 (MCP1), CCL2 (gene 6347); assay: BSK_3C_MCP1: BioMAP Diversity Plus: 3C Assay for Monocyte Chemoattractant Protein-1 (MCP1) Biomarker Activity (AID 2283017; active = hit-call score of the fitted dose curve at least 0.9, where 1 is the maximum; inactive = score below 0.9); details: primary human endothelial cells (HUVEC); actives raise or lower the signal
Method in brief: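 Endothelial cells from human umbilical vein are dosed with chemical, cultured 24 h, then assayed for MCP-1 by ELISA; both increases and decreases are modelled against DMSO controls.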

[5] = read-out: Monocyte Chemoattractant Protein-1 (MCP1), CCL2 (gene 6347); assay: BSK_4H_MCP1: BioMAP Diversity Plus: 4H Assay for Monocyte Chemoattractant Protein-1 (MCP1) Biomarker Activity (AID 2283018; active = hit-call score of the fitted dose curve at least 0.9, where 1 is the maximum; inactive = score below 0.9); details: primary human endothelial cells (HUVEC); actives raise or lower the signal
Method in brief: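 Endothelial cells from umbilical vein were treated with test chemical, then after 24 h MCP-1 levels were quantified by ELISA; endpoint values came from bidirectional fitting with DMSO as baseline of activity.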

[6] = read-out: Human Leukocyte Antigen - DR isotype (HLADR), HLA-DRA (gene 3122); assay: BSK_3C_HLADR: BioMAP Diversity Plus: 3C Assay for Human Leukocyte Antigen - DR isotype (HLADR) Biomarker Activity (AID 2283019; active = hit-call score of the fitted dose curve at least 0.9, where 1 is the maximum; inactive = score below 0.9;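 note: ELISA of cell-surface HLA-DR on HUVEC 24 h after dosing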); details: primary human endothelial cells (HUVEC); actives raise or lower the signal
Method in brief: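 Endothelial cells from human umbilical vein are treated with test chemical; after 24 h, HLA-DR levels are measured by ELISA. Data are fitted in both directions using DMSO as the baseline.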

[7] = read-out: Interleukin-8 (IL8), CXCL8 (gene 3576); assay: BSK_3C_IL8: BioMAP Diversity Plus: 3C Assay for Interleukin-8 (IL8) Biomarker Activity (AID 2283020; active = hit-call score of the fitted dose curve at least 0.9, where 1 is the maximum; inactive = score below 0.9); details: primary human endothelial cells (HUVEC); actives raise or lower the signal
Method in brief: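 Endothelial primary cells of human umbilical vein origin are dosed with chemical; after 24 h the IL-8 biomarker is measured by ELISA, and concentration–response is fitted in both directions versus DMSO.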

[8] = read-out: Monokine induced gamma interferon (MIG), CXCL9 (gene 4283); assay: BSK_3C_MIG: BioMAP Diversity Plus: 3C Assay for Monokine induced gamma interferon (MIG) Biomarker Activity (AID 2283021; active = hit-call score of the fitted dose curve at least 0.9, where 1 is the maximum; inactive = score below 0.9); details: primary human endothelial cells (HUVEC); actives raise or lower the signal
Method in brief: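 Endothelial primary cells (human umbilical vein) are dosed with test chemical in the 3C system. MIG levels are measured by ELISA at 24 h and fitted in both directions relative to DMSO.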

[9] = BSK_3C_SRB: Viability Assessment in the BioMAP Diversity Plus: 3C Assay (AID 2283023; active = hit-call score of the fitted dose curve at least 0.9, where 1 is the maximum; inactive = score below 0.9;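 note: fitted both ways against DMSO so a hit may be signal rise or drop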); details: primary human endothelial cells (HUVEC)
Method in brief: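 Cells were dosed with chemical, cultured 24 h, fixed with 10% TCA, stained with 0.1% SRB and read at 560 nm. Human umbilical vein endothelium was used; DMSO served as negative control and baseline.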

[10] = read-out: Matrix Metallopeptidase 1 (MMP1), MMP1 (gene 4312); assay: BSK_BE3C_MMP1: BioMAP Diversity Plus: BE3C Assay for Matrix Metallopeptidase 1 (MMP1) Biomarker Activity (AID 2283024; active = hit-call score of the fitted dose curve at least 0.9, where 1 is the maximum; inactive = score below 0.9); details: primary human bronchial epithelial cells; actives raise or lower the signal
Method in brief: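 MMP1 signal, measured by ELISA after a 24 h chemical exposure of human primary bronchial epithelial cells, is analysed with bidirectional fitting using DMSO as negative control.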

[11] = read-out: Pselectin, SELP (gene 6403); assay: BSK_4H_Pselectin: BioMAP Diversity Plus: 4H Assay for Pselectin Biomarker Activity (AID 2283026; active = hit-call score of the fitted dose curve at least 0.9, where 1 is the maximum; inactive = score below 0.9); details: primary human endothelial cells (HUVEC); actives raise or lower the signal
Method in brief: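 Endothelial primary cells (human umbilical vein) are dosed, incubated 24 h, and assayed for surface P-selectin by ELISA; responses in either direction are fitted relative to the DMSO negative control.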

[12] = BSK_4H_SRB: Viability Assessment in the BioMAP Diversity Plus: 4H Assay (AID 2283027; active = hit-call score of the fitted dose curve at least 0.9, where 1 is the maximum; inactive = score below 0.9;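 note: cells exposed to compound for 24 h before staining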); details: primary human endothelial cells (HUVEC)
Method in brief: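 HUVEC, 24 h post-dose; 10% TCA fix, 0.1% SRB stain, A560 nm. Total protein = overt cytotoxicity, parallel to biomarker read. Bidirectional fit vs DMSO baseline.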

[13] = BSK_BE3C_SRB: Viability Assessment in the BioMAP Diversity Plus: BE3C Assay (AID 2283028; active = hit-call score of the fitted dose curve at least 0.9, where 1 is the maximum; inactive = score below 0.9); details: primary human bronchial epithelial cells
Method in brief: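 Overt cytotoxicity was assessed as total protein in confluent human primary bronchial epithelial cultures 24 h after chemical addition, using 0.1% sulforhodamine B staining read at 560 nm.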

[14] = read-out: Thrombomodulin, THBD (gene 7056); assay: BSK_3C_Thrombomodulin: BioMAP Diversity Plus: 3C Assay for Thrombomodulin Biomarker Activity (AID 2283029; active = hit-call score of the fitted dose curve at least 0.9, where 1 is the maximum; inactive = score below 0.9); details: primary human endothelial cells (HUVEC); actives raise or lower the signal
Method in brief: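 Endothelial cells from umbilical vein are dosed with test chemical and incubated 24 h. Thrombomodulin is then quantified by ELISA, with DMSO serving as negative control and activity baseline.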

[15] = read-out: Urokinase-type plasminogen activator receptor (uPAR), PLAUR (gene 5329); assay: BSK_4H_uPAR: BioMAP Diversity Plus: 4H Assay for Urokinase-type plasminogen activator receptor (uPAR) Biomarker Activity (AID 2283030; active = hit-call score of the fitted dose curve at least 0.9, where 1 is the maximum; inactive = score below 0.9); details: primary human endothelial cells (HUVEC); actives raise or lower the signal
Method in brief: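 Chemicals are dosed onto human vascular endothelial primary cells (umbilical vein). After 24 h, uPAR is read by ELISA. Gain or loss of signal is fitted relative to DMSO.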

[16] = target: human Retinoid X Receptor beta (RXRb), RXRB (gene 6257) (UniProt P28702); assay: ATG_RXRb_TRANS: Attagene TRANS-FACTORIAL HepG2 Assay for human Retinoid X Receptor beta (RXRb) (AID 2283013)
Method in brief: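 Chimeric receptor-Gal4 activity was assessed in transiently transfected human HepG2 cells after 24 h exposure. Transcripts from GAL4-UAS reporters were quantified by fluorescent RT-PCR and capillary electrophoresis, with DMSO as negative control and baseline.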

[17] = target: human Vitamin D Receptor (VDR), VDR (gene 7421) (UniProt P11473); assay: ATG_VDR_TRANS: Attagene TRANS-FACTORIAL HepG2 Assay for human Vitamin D Receptor (VDR) (AID 2283022)
Method in brief: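 Fluorescence of labelled reporter cDNA fragments, resolved by capillary electrophoresis, gives mRNA induction after 24 h treatment of HepG2 cells carrying transfected Gal4-fusion reporter units. Activity is fitted in the positive direction with DMSO as baseline.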

[18] = target: human Thyroid Receptor alpha (THRa1), THRA (gene 7067) (UniProt P10827); assay: ATG_THRa1_TRANS: Attagene TRANS-FACTORIAL HepG2 Assay for human Thyroid Receptor alpha (THRa1) (AID 2283014)
Method in brief: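 First, HepG2 cells receive multiple GAL4-UAS reporter units and the chimeric receptor. They are then dosed for 24 h, after which RNA is reverse-transcribed, amplified, labelled, HpaI-cut and sized by capillary electrophoresis; gain relative to DMSO is scored.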

[19] = BSK_3C_Vis: BioMAP Diversity Plus: 3C Assay for Morphology Visualization (AID 2283025; active = hit-call score of the fitted dose curve at least 0.9, where 1 is the maximum; inactive = score below 0.9;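 note: fitted both ways so gain or loss versus DMSO counts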); details: primary human endothelial cells (HUVEC)
Method in brief: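 Morphology read by light microscopy serves as a background control for the multiplexed 3C assay in human umbilical vein endothelial cells, taken 24 h after dosing, with DMSO as the negative control and bidirectional curve fitting.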

[20] = target: Retinoic acid receptor RXR-alpha (Homo sapiens) (UniProt P19793); assay: ATG_RXRa_TRANS: Attagene TRANS-FACTORIAL HepG2 Assay for human Retinoid X Receptor alpha (RXRa) (AID 2283012)
Method in brief: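 Measures exogenous chimeric NR-GAL4 activity in transfected HepG2 liver cells after 24 h of dosing. Induced reporter mRNA was detected by RT-PCR with capillary electrophoresis, and gain of signal was analysed against DMSO.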

Measured: AC50

Chain of human Thyroid Receptor alpha (THRa1), THRA (gene 7067) (P10827 whole entry, looked up, the tested form may be a part): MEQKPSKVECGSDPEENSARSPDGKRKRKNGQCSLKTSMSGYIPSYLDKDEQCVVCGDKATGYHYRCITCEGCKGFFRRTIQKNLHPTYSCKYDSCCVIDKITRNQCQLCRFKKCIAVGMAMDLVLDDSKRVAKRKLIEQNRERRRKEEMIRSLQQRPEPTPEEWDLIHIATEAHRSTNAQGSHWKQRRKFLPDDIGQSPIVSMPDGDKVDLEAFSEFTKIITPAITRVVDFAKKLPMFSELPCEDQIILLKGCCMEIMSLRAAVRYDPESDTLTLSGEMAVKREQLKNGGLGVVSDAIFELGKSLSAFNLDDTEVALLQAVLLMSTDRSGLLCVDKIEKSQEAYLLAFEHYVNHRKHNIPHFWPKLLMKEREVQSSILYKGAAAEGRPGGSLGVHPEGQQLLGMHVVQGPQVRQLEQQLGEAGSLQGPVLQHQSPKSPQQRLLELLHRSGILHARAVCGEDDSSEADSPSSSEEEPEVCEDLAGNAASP
Chain of Retinoic acid receptor RXR-alpha (Homo sapiens) (P19793 whole entry, looked up, the tested form may be a part): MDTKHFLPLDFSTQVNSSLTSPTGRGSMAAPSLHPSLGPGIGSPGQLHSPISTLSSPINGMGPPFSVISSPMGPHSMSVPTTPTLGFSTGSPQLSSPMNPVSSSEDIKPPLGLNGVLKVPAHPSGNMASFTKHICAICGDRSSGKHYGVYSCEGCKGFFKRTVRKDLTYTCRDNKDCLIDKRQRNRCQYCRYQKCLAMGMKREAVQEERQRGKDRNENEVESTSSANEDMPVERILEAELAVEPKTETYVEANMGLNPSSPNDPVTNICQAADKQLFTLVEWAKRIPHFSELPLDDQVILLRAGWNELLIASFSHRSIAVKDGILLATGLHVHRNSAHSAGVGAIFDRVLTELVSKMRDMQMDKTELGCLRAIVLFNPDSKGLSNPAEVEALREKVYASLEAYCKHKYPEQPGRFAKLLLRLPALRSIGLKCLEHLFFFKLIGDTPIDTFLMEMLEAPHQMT
Chain of E-selectin (Homo sapiens) (P16581 whole entry, looked up): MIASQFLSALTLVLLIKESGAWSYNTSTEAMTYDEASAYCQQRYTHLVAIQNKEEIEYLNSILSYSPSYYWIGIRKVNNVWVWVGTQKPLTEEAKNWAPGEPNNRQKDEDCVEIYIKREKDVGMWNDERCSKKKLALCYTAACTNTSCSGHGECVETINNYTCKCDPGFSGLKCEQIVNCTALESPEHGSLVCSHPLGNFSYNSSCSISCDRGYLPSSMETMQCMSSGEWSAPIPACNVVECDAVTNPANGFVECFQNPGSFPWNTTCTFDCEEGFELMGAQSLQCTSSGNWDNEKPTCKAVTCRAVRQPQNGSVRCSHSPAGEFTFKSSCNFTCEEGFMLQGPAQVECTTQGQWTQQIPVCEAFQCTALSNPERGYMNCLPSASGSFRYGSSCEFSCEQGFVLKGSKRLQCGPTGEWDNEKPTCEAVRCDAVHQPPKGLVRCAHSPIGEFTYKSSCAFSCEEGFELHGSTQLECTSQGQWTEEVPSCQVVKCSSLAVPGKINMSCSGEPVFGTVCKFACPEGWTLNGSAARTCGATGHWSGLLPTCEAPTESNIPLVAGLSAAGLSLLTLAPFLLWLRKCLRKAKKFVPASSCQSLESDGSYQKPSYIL
Chain of human Retinoid X Receptor beta (RXRb), RXRB (gene 6257) (P28702 whole entry, looked up, the tested form may be a part): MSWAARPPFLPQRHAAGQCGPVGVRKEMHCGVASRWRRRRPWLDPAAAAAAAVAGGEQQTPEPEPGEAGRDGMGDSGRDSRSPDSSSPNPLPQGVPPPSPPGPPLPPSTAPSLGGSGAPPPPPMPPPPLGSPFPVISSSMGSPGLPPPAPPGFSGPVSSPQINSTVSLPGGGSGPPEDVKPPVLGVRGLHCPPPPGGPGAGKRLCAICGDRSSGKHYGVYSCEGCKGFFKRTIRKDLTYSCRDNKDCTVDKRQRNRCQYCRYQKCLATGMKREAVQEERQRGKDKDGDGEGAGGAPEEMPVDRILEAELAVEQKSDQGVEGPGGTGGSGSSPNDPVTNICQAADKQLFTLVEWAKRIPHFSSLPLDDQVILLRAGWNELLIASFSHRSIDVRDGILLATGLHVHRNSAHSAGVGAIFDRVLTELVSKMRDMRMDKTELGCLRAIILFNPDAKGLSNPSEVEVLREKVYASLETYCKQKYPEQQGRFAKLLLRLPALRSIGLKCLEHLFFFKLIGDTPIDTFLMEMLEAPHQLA
Chain of human Vitamin D Receptor (VDR), VDR (gene 7421) (P11473 whole entry, looked up, the tested form may be a part): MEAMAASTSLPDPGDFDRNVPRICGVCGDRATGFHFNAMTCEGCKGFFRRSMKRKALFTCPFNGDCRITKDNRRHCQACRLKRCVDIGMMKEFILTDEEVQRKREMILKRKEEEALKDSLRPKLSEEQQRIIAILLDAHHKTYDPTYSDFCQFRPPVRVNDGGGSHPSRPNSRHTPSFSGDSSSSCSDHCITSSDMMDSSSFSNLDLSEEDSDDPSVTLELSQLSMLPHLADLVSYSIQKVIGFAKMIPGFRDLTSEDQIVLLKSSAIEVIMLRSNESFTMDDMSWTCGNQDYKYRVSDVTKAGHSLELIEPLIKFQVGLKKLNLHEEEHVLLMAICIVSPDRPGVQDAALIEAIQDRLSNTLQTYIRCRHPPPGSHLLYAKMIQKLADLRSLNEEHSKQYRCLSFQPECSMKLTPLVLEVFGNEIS
Chain of human RAR-related Orphan Receptor gamma (RORg), RORC (gene 6097) (P51449 whole entry, looked up, the tested form may be a part): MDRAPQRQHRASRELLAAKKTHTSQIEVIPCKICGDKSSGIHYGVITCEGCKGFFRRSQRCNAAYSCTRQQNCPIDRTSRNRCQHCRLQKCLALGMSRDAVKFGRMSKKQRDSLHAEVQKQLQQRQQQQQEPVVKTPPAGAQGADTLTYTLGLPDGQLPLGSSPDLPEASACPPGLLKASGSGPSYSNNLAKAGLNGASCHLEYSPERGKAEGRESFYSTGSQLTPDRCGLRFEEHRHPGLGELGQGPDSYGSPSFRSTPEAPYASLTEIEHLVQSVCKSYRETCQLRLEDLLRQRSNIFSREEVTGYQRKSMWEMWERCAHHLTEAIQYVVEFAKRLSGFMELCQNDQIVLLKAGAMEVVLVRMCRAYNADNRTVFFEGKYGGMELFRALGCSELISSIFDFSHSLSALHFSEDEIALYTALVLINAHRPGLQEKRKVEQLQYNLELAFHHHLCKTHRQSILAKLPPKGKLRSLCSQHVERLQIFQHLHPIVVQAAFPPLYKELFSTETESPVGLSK

NCCNCCN
not listed: [16] | [17] | [18] | [19] | [20]
inactive: all other assays above

CN1[C@@H]2CC(OC(=O)[C@H](CO)c3ccccc3)C[C@H]1[C@@H]1O[C@@H]12 (some centres not stated)
inactive: [1] | [17]
active: [16] 160 µM

O=C(O)c1cn(-c2ccc(F)cc2)c2cc(N3CCNCC3)c(F)cc2c1=O
not listed: [13] | [17] | [20]
inactive: all other assays above

CCC(C)CCCC(C)(C)O (configuration not stated)
inactive: [1] | [18] | [17]

CCCCCC(CO)CCC (configuration not stated)
inactive: [1] | [16] | [18] | [17]

CC1(C)[C@@H]2CC[C@@]1(C)[C@H](O)C2
inactive: [1] | [18]

CC1CC(OC(=O)c2ccccc2O)CC(C)(C)C1 (configuration not stated)
inactive: [1] | [18]

CC(C)(C)C(=O)c1ccccc1
inactive: [1] | [16] | [18] | [17]

O=C(O)c1ccc(C(=O)O)cc1
inactive: [1] | [18]

Cc1ccc2n[nH]nc2c1
not listed: [13] | [17] | [20]
inactive: all other assays above

CC(C)C[C@H]1C(=O)N2CCC[C@H]2[C@]2(O)O[C@](NC(=O)[C@@H]3C=C4c5cccc6[nH]c(Br)c(c56)C[C@H]4N(C)C3)(C(C)C)C(=O)N12
inactive: [1] | [17]

COc1cccc(OC)c1
inactive: [1] | [17]

OCCOc1cccc(OCCO)c1
inactive: [1] | [18] | [17]

CCCCOCCOCCOCCOCCO
inactive: [1] | [18] | [17]

CC1=CC(=O)NS(=O)(=O)O1
inactive: [1] | [16] | [18] | [17]

Nc1ccc(F)c([N+](=O)[O-])c1
inactive: [1] | [16] | [18] | [17]

OC1C(O)C(O)C(O)C(O)C1O (configuration not stated)
inactive: [1] | [16] | [18] | [17]

Clc1ccc(Cl)c(Cl)c1Cl
inactive: [1] | [18] | [17]
active: [16] 63.4 µM

O=C(Nc1ccccc1)c1cc([N+](=O)[O-])ccc1Cl
inactive: [1] | [18]

Cc1ccc2ccccc2n1
inactive: [1] | [18] | [17]

Cc1ccc2sc3cccc(C)c3c2c1
inactive: [1] | [18] | [17]

CC(=O)OCCOC(C)=O
inactive: [1] | [18] | [17]

C=CC(=O)OCCOCCOCC
inactive: [1] | [18]

CC(C)=CCC/C(C)=C/COC=O
inactive: [1] | [16] | [17]

C=C[Si](OCC)(OCC)OCC
not listed: [13] | [18] | [20]
inactive: all other assays above

CCn1c2ccccc2c2cc(N)ccc21
inactive: [13]

COC(=O)c1ccc(C)cc1
inactive: [13]

CO[Si](CCCn1c(=O)n(CCC[Si](OC)(OC)OC)c(=O)n(CCC[Si](OC)(OC)OC)c1=O)(OC)OC
inactive: [20] | [16] | [18] | [17]

O=C(Oc1ccccc1)c1ccc(O)cc1
inactive: [20] | [16] | [18] | [17]

Cc1c(Cl)c(=O)oc2cc(O)ccc12
inactive: [20] | [16] | [18] | [17]

O=C(O)c1cn(C2CC2)c2cc(N3CCNCC3)c(F)cc2c1=O
not listed: [1] | [17] | [18]
inactive: all other assays above

Cc1cccc(Nc2ccccc2C(=O)O)c1C
inactive: [20] | [18]

COc1cc(C(C)(C)C)c(O)c(C(C)(C)C)c1
inactive: [18] | [17]
active: [20] 15.4 µM | [16] 0.745 µM

O=C1CCc2ccccc2O1
inactive: [20] | [16] | [17]

COCCCOc1ccnc(CS(=O)c2nc3ccccc3[nH]2)c1C (configuration not stated)
inactive: [20]
active: [18] 100 µM

Cc1ccc(Nc2ccc(O)c3c2C(=O)c2ccccc2C3=O)cc1
not listed: [1] | [13] | [16]
inactive: all other assays above

Cc1ccc(C=O)s1
inactive: [20] | [18]

CC(C)=CCCC(C)=CCCC(C)=CCO
active: [20] 100 µM | [16] 28.1 µM
inactive: [17]
